# IL-1B inflam inh – inflammasome signaling inhibition, IL-1 beta readout | THP-1 LPS/ATP IL-1B secretion, AlphaLISA, 16 h; stronger effect = lower value | activity change, % at 57.5 µM | 360,000 compounds, 4.7% hits | AID 743279; in the data active = activity change below about -50%; inconclusive = mostly about -30% to -49%
#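 THP-1 cells pretreated 1 hr with compounds (up to 57.5 uM final), then stimulated with LPS (250 ng/mL final) plus ATP (1.25 mM final); secreted IL-1B measured by AlphaLISA after 16 hr, decreased signal indicating inhibition.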
# DT40 TDP1 CPT – growth inhibition of DT40 Tdp1-/-;hTDP1 cells with camptothecin (screen for TDP1 inhibitors); Potency, µM (series often up to 46.2 µM), for the others: at the highest dose activity change, negative = growth inhibition, actives largely listed as inhibitors; AID 686979; 420,000 compounds, 12% hits; chicken DT40 Tdp1-/-;hTDP1 cells + 20 nM CPT, ATP luminescence, 48 h; note: potency is the fitted concentration of half-maximal effect; nearly all actives have a fitted effect of over 55% in size
#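 Chicken DT40 Tdp1-/- cells stably complemented with human TDP1 were seeded at 400 cells/well in medium containing 20 nM camptothecin, exposed to pin-transferred compounds, and grown at 37 °C for at least 48 hr. Viability was read as ATP luminescence.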
# TDP1 block – TDP1 (human) enzyme inhibition; recombinant TDP1, AlphaScreen DNA substrate cleavage; Q9NUW8; Potency, µM (doses to about 130 µM), for the others: at the top dose activity change, negative = inhibition, usual class: inhibitors; AID 485290; 350,000 compounds, 0.28% hits; note: potency is the fitted concentration of half-maximal effect; nearly all actives have a fitted effect of over 40% in size
#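 Tdp1 1 nM final; 15 min RT w/ cpd; substrate 15 nM, 5 min; beads 10 ug/ml, 10 min; AlphaScreen read. Neg ctrl: no enzyme.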
# TDP1 cell noCPT – qHTS for Inhibitors of human tyrosyl-DNA phosphodiesterase 1 (TDP1): qHTS in cells in absence of CPT. DT40 Tdp1-/- hTDP1 cells, no CPT, ATP luminescence, 48 h. Potency, µM (titrated, usually from 46.2 µM), inactives show at the top dose activity change, negative = growth inhibition, actives largely listed as inhibitors. 420,000 compounds, 15% hits. AID 686978, 2013; note: potency is the fitted concentration of half-maximal effect; nearly all actives have a fitted effect of over 55% in size
#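 Luminescent ATP content (CellTiter-Glo) served as the growth readout. Knockout chicken DT40 cells expressing human TDP1 were exposed to compounds without camptothecin for a minimum 48 hr at 37 °C.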
# Six1-Eya2 inh – blocks human Six1 binding to Eya2. Q15475+O00167. AlphaScreen GST-Six1/His-Eya2 binding, biochemical; stronger effect = lower value. activity change, % (concentration not given with the values). 360,000 compounds, 0.56% hits. AID 651725; in the data active = activity change below about -65%; inconclusive = mostly about -30% to -63%
# Target sequence (O00167 whole entry, looked up): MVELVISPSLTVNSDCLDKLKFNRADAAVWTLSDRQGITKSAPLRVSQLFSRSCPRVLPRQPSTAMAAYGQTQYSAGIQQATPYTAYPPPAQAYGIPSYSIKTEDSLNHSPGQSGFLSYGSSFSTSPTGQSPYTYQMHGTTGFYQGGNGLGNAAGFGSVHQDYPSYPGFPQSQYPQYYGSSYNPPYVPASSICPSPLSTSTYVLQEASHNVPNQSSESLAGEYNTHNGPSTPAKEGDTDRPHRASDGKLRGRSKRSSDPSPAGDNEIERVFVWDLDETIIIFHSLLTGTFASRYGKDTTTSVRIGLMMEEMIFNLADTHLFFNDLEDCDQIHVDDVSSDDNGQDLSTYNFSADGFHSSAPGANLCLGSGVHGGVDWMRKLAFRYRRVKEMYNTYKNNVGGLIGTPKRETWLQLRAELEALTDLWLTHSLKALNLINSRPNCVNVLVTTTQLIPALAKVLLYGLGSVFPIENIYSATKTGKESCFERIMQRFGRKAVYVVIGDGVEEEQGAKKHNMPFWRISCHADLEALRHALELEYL
# Target sequence (Q15475 whole entry, looked up): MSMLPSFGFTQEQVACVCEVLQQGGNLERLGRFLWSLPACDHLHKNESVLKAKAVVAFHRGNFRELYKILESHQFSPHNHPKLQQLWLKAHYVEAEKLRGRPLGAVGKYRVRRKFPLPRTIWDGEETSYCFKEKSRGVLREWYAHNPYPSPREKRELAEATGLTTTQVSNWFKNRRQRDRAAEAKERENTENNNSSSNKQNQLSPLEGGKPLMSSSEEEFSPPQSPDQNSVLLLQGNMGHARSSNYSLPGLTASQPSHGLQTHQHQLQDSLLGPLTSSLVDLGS
#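 AlphaScreen with GST-Six1 and His-Eya2 (5X mix: 250 nM and 500 nM), glutathione donor and nickel acceptor beads; buffer 50 mM Tris pH 8.0, 300 mM NaCl, 1 mM TCEP; 1 h at 37 C in the dark.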
# CtBP-E1A inh – blocks the CtBP interaction with E1A; AlphaScreen GST-E1A/His-CtBP binding, 1536-well; stronger effect = lower value; activity change, % (no concentration beside the values); AID 651724; 340,000 compounds, 0.49% hits; in the data active = activity change below about -65%; inconclusive = mostly about -30% to -63%
#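 Homogeneous bead-based format: GST-tagged E1A captured on glutathione donor beads, His-tagged CtBP on nickel acceptor beads; compounds precede bead addition by 2 h at 37 °C.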
# Starred values were filed as active, the others as inactive; i = inactive; ? = inconclusive; · = not tested or not shown; [ ] = remark or other dose. Shown are actives, neighbours in structure and some others; about 18% of the full set was active somewhere. Unless noted, calls come from the whole dose curve; as a rule, active = well fitted curve in the direction sought with a large enough effect; inconclusive = small, poorly fitted or top-dose-only effect, or another doubt; inactive = no such curve, though single readings can be large; an effect the other way counts as inactive or inconclusive. % is set by controls: 0 for no effect and ±100 for the full control effect.
SMILES,IL-1B inflam inh,DT40 TDP1 CPT,TDP1 block,TDP1 cell noCPT,Six1-Eya2 inh,CtBP-E1A inh
COc1ccc(CN2C(=O)C(CC(=O)NCC3CCCCC3)CC(C(=O)N(C)C)=C2C)cc1 (stereo not given),-24,?,·,?,1,1
NC(=O)C1=C[C@@H](c2coc3ccccc3c2=O)C[C@@H](OCc2ccc(CO)cc2)O1,-7,-27%,4%,?,-1,1
COC(=O)c1c(NC(=O)CN2CCC3(O)CCCCC3C2c2cc(OC)ccc2OC)sc(C)c1C (stereo not given),-1,13µM*,4%,10µM*,-9,-14
Cc1noc(C)c1S(=O)(=O)N(C)C[C@@H]1OCc2cnnn2CCCC(=O)N([C@H](C)CO)C[C@@H]1C,10,4%,·,11%,9,5
CCCCCCCCN1C(=O)[C@H](CC(=O)NCCCOC)C[C@@]2(C(=O)OCC)CCCC=C12,?,23µM*,·,12µM*,7,-21
O=C(NCc1ccc(F)cc1)c1cnc(N2CCOCC2)c2ccccc12,·,?,0%,16µM*,·,·
CCc1nn2c(=O)cc(COC(=O)c3ccc(NC(=O)c4cccs4)cc3)nc2s1,·,6.5µM*,1%,6.5µM*,·,·
O=C1ON=C(c2ccc([N+](=O)[O-])cc2)/C1=C/c1ccccc1O,-18,?,·,?,-4,-1
CCCCn1cc2c(c1-c1cccc(C)c1)c(=O)n(C)c(=O)n2C,24,?,·,?,-5,·
CCOC(CNC(=O)C(=O)Nc1cc2c3c(c1)CC(=O)N3CCC2)OCC,14,-14%,3%,28%,3,5
COc1cc(NC(=O)c2ccc(F)cc2)c(OC)cc1Cl,7,-24%,1%,-8%,1,-10
C[C@@H]1CN([C@@H](C)CO)C(=O)CCCn2nncc2CO[C@H]1CN(C)S(=O)(=O)c1ccc(Cl)cc1,15,-6%,·,-7%,21,20
CC(=O)Nc1ccc(CN2CCN(CCc3ccccc3)C(CCO)C2)cc1 (stereo not given),-79*,13%,3%,-9%,2,0
CCc1ccc(S(=O)(=O)Nc2cccc(-c3ccc(OC)nn3)c2)s1,·,12µM*,4%,9.2µM*,·,·
CN(C(=O)c1cccc(NC(=O)Cc2ccc([N+](=O)[O-])cc2)c1)C1CCCC1,-24,23µM*,5%,26µM*,9,-2
O=c1ccc2cc(S(=O)(=O)Nc3ccc(OC(F)(F)F)cc3)ccc2[nH]1,·,-1%,12%,-16%,·,·
COC(=O)c1ccc(NC(=O)CN(c2cccc(C(F)(F)F)c2)S(C)(=O)=O)cc1,·,23µM*,1%,4.6µM*,·,·
CC1CCc2c(sc(/N=C/N(C)C)c2C#N)C1 (stereo not given),-63*,?,2%,-20%,-8,-1
CC(C)(C)c1ccc(/C=N/OCC(=O)NCc2ccc(F)cc2)cc1,-69*,?,3%,16µM*,-1,-14
Cc1ccc2c(c1)-c1onc(C(=O)N(C)c3cccc(C(F)(F)F)c3)c1CO2,·,·,8%,·,·,·
COC(=O)c1nc(NNC(=O)c2ccccc2)sc1-c1ccccc1,-14,11%,·,7%,6,1
CCc1nc2c(OCc3ccc(Cl)cc3)cccn2c1N(C)C(=O)C1CC1,-5,?,·,?,-7,-3
Cc1ccc(Nc2ncnc3c2cnn3-c2ccc(C)cc2)cc1,·,-18%,-6%,?,·,·
O=C(Nc1ccc(F)cc1)Nc1cc(OCC(F)(F)F)cc(OCC(F)(F)F)c1,-61*,2.6µM*,-1%,4.6µM*,0,11
CCC(C)[C@@H](CN(N=O)[C@@H](Cc1ccccc1)CN(C)N=O)N(CCc1ccccc1)N=O (stereo not given in full),-2,16µM*,1%,21µM*,-5,-5
SMILES,IL-1B inflam inh,DT40 TDP1 CPT,TDP1 block,TDP1 cell noCPT,Six1-Eya2 inh,CtBP-E1A inh
O=C1CCN(S(=O)(=O)c2ccccc2)C2CCCCC12 (stereo not given),38,-2%,2%,?,-2,0
CC1(C)C(=O)OC(/C=C\c2ccccc2)C(C)(C)C1=O (stereo not given),-7,0%,5%,-17%,0,12
Cc1ccc(C(=O)Nc2cccc(C(F)(F)F)c2)cc1Nc1ncnc2nc[nH]c12,-19,26µM*,5%,21µM*,3,-13
O=C(CN1CCCC1)Nc1ccc([N+](=O)[O-])cc1Cl,-10,0%,2%,4%,-1,3
CCOC(=O)N1CCN(C(=O)CNC(=O)c2ccccc2F)CC1,10,-2%,-1%,-11%,-6,1
CCOc1ccc(N2CC(c3nc4ccccc4n3CCOc3ccccc3OC)CC2=O)cc1 (stereo not given),·,?,10%,23µM*,·,·
O=C(NCCc1ccccc1)c1ccccc1NC(=O)C1CC=CCC1C(=O)O (stereo not given),32,15µM*,3%,16µM*,12,3
O=C(Nc1cccc(F)c1)c1cccnc1NCCc1ccccc1,-60*,?,-5%,?,34,39
Cc1cc([N+](=O)[O-])ccc1-c1ccc(C2Nc3ccccc3C(=O)N2O)o1 (stereo not given),58,23µM*,14%,23µM*,-13,-17
COc1ccccc1N1CCN(C(=O)c2ccc(C(C)(C)C)cc2)CC1,-11,4.6µM*,2%,5.8µM*,-21,-11
O=C(O)c1ccc(/C=C2/SC(=S)N(Cc3ccccc3)C2=O)cc1,20,-23%,·,18%,-2,5
CN(C)Cc1c(C(=O)N/N=C/c2ccc(-c3ccccc3)cc2)nnn1-c1nonc1N,-6,?,1%,?,3,-7
COc1cc(C#Cc2c(C=O)n(C)c3ccccc23)cc(OC)c1,28,?,·,23µM*,20,16
O=c1c(S(=O)(=O)c2ccccc2)cn(Cc2ccc(F)cc2)c2cc(N3CCOCC3)c(F)cc12,·,21µM*,4%,15µM*,·,·
CCCc1cc(Nc2ccccc2C)n2ncnc2n1,-2,7%,·,6%,-7,-4

# High-throughput results (PubChem)
